According to PubChem BioAssay AID1159580 (chemical genetic matrix, 2015):
Where “and” joins values, the source holds several entries; their conditions need not be identical. Identical values can stand only once. About 2,000 (36%) of roughly 5,500 compounds were called active. Another 18% or so got no clear call; they are omitted. Cut-off read from the data, not from the text of the source: active = normalized growth mostly below about 0.91 (no sharp cut-off); inconclusive = no clear call, values can overlap the other calls; inactive = mostly above about 0.92. Some of the results follow.

Experiment: chemical genetic growth profiling, strain panel (AID 1159580);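 note: tested at 20 µM; growth read once vehicle control cultures reached saturation at 30 °C; 1 = growth at the plate median or of vehicle wells; lower values mean less growth of the strain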
Settings: S. cerevisiae deletion strains, growth OD

Measured: normalized growth

CC1(C)S[C@@H]2[C@H](NC(=O)COc3ccccc3)C(=O)N2[C@H]1C(=O)O
inactive: locus YAL013W, strain DEP1, stronger effect = lower value 1 | locus YAL021C, strain ccr4, stronger effect = lower value 1.01 | locus YAL026C, strain drs2, stronger effect = lower value 1 | locus YAL030W, strain snc1, stronger effect = lower value 0.989 | locus YBL061C, strain skt5, stronger effect = lower value 0.985 | locus YBR009C, strain hhf1, stronger effect = lower value 1.01 | locus YBR021W, strain FUR4, stronger effect = lower value 1.02 | locus YBR023C, strain chs3, stronger effect = lower value 0.996 | locus YBR171W, strain sec66, stronger effect = lower value 0.969 | locus YBR229C, strain ROT2, stronger effect = lower value 1 | locus YBR231C, strain swc5, stronger effect = lower value 0.975 | locus YBR279W, strain paf1, stronger effect = lower value 0.999 | locus YCL011C, strain gbp2, stronger effect = lower value 1 | locus YCL016C, strain dcc1, stronger effect = lower value 1.02 | locus YCL029C, strain bik1, stronger effect = lower value 1.04 | locus YCL069W, strain vba3, stronger effect = lower value 0.993 | locus YCR088W, strain abp1, stronger effect = lower value 0.997 | locus YDL005C, strain med2, stronger effect = lower value 0.994 | locus YDL035C, strain GPR1, stronger effect = lower value 1.01 | locus YDL040C, strain nat1, stronger effect = lower value 0.993 | locus YDL074C, strain BRE1, stronger effect = lower value 1.01 | locus YDL101C, strain DUN1, stronger effect = lower value 1.01 | locus YDL134C, strain PPH21, stronger effect = lower value 1.01 | locus YDL185W, strain tfp1, stronger effect = lower value 1.01 | locus YDL192W, strain arf1, stronger effect = lower value 1.03 | locus YDR001C, strain nth1, stronger effect = lower value 0.99 | locus YDR069C, strain doa4, stronger effect = lower value 0.98 | locus YDR101C, strain arx1, stronger effect = lower value 1.02 | locus YDR137W, strain rgp1, stronger effect = lower value 0.975 | locus YDR150W, strain NUM1, stronger effect = lower value 0.999 | locus YDR159W, strain sac3, stronger effect = lower value 1 | locus YDR162C, strain NBP2, stronger effect = lower value 1.01 | locus YDR195W, strain ref2 0.955 | locus YDR297W, strain sur2, stronger effect = lower value 0.991 | locus YDR318W, strain mcm21, stronger effect = lower value 1.02 | locus YDR334W, strain swr1, stronger effect = lower value 0.993 | locus YDR335W, strain msn5, stronger effect = lower value 0.986 | locus YDR388W, stronger effect = lower value 1.02 | locus YDR392W, strain spt3, stronger effect = lower value 1.03 | locus YDR502C, strain sam2, stronger effect = lower value 1.03 | locus YEL003W, strain gim4, stronger effect = lower value 0.997 | locus YEL037C, strain rad23, stronger effect = lower value 0.992 | locus YEL061C, strain CIN8 (second series), stronger effect = lower value 0.986 | locus YEL061C, strain CIN8, stronger effect = lower value 1 | locus YER015W, strain faa2, stronger effect = lower value 0.999 | locus YER016W, strain bim1, stronger effect = lower value 1 | locus YER110C, stronger effect = lower value 1.02 | locus YER111C, strain swi4, stronger effect = lower value 0.99 | locus YER155C, strain BEM2 (second series), stronger effect = lower value 0.977 | locus YER155C, strain BEM2, stronger effect = lower value 0.999 | locus YER167W, strain BCK2, stronger effect = lower value 1 | locus YFR010W, strain ubp6, stronger effect = lower value 0.98 | locus YGL078C, strain dbp3, stronger effect = lower value 1.02 | locus YGL086W, strain mad1, stronger effect = lower value 1.01 | locus YGL167C, strain pmr1, stronger effect = lower value 0.996 | locus YGL173C, strain kem1, stronger effect = lower value 0.991 | locus YGL227W, strain vid30, stronger effect = lower value 0.984 | locus YGL240W, strain doc1, stronger effect = lower value 0.976 | locus YGL248W, strain PDE1, stronger effect = lower value 1.01 | locus YGL253W, strain hxk2, stronger effect = lower value 0.998 | locus YGR078C, strain PAC10, stronger effect = lower value 1.01 | locus YGR135W, strain pre9, stronger effect = lower value 1.02 | locus YGR229C, strain SMI1, stronger effect = lower value 1.01 | locus YGR252W, strain gcn5, stronger effect = lower value 1.02 | locus YHR013C, strain ard1, stronger effect = lower value 1 | locus YHR027C, strain rpn1, stronger effect = lower value 1.01 | locus YHR030C, strain SLT2, stronger effect = lower value 1.01 and 0.967 | locus YHR079C, strain IRE1 (second series), stronger effect = lower value 1.02 | locus YHR079C, strain IRE1, stronger effect = lower value 0.98 | locus YHR094C, strain hxt1, stronger effect = lower value 1.02 | locus YHR129C, strain ARP1, stronger effect = lower value 1 | locus YHR142W, strain chs7, stronger effect = lower value 1.01 | locus YHR200W, strain rpn10, stronger effect = lower value 1.02 | locus YIL066C, strain RNR3, stronger effect = lower value 1.01 | locus YIL073C, strain SPO22, stronger effect = lower value 1.07 | locus YIL125W, strain kgd1, stronger effect = lower value 1.02 | locus YIR030C, strain dcg1, stronger effect = lower value 1.03 | locus YJL092W, strain hpr5, stronger effect = lower value 0.976 | locus YJL095W, strain BCK1 (second series), stronger effect = lower value 0.99 | locus YJL095W, strain BCK1, stronger effect = lower value 1.01 and 0.99 | locus YJL115W, strain asf1, stronger effect = lower value 0.988 | locus YJL129C, strain trk1, stronger effect = lower value 0.955 | locus YJL134W, strain LCB3, stronger effect = lower value 1 | locus YJL154C, strain vps35, stronger effect = lower value 0.988 | locus YJL164C, strain tpk1, stronger effect = lower value 1.02 | locus YJL166W, strain qcr8, stronger effect = lower value 0.953 | locus YJL168C, strain set2, stronger effect = lower value 1.02 | locus YJL187C, strain SWE1 (second series), stronger effect = lower value 1.01 | locus YJL187C, strain SWE1, stronger effect = lower value 0.997 | locus YJR043C, strain POL32, stronger effect = lower value 1.01 | locus YJR066W, strain TOR1, stronger effect = lower value 0.92
